Source: PubChem BioAssay (several laboratories)
SSB-PriA inh – inhibitors of Klebsiella pneumoniae PriA binding to SSB C-terminal tail; AlphaScreen SSBct-PriA binding, biotinylated peptide; inhibition, % at 33 µM; hit rate 0.6% among 430,000; AID 1272365; in the data active means inhibition mostly above about 37%, no sharp cut-off; inactive means mostly below about 20%;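 further: plate controls were negative control peptide for no effect and reference peptide for full effect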
PrP UTR inh – suppresses PrP 5' UTR mRNA reporter expression; cell-based PrP 5' UTR mRNA reporter, plate reader; inhibition, % (no concentration beside the values); hit rate 0.35% among 340,000; AID 488862; in the data active means inhibition above about 52%; further: 0 = median of the neutral control wells
PrPC surface inh – cell surface PrPC inhibition, primary TR-FRET screen | P04156 | TR-FRET read-out | inhibition, % at 13.8 µM | hit rate 0.43% among 370,000 | AID 720596; in the data active means inhibition above about 24%; further: 0% = median of the test wells and 100% = reference compound wells
PfHsp40 rescue – compounds rescuing yeast from Plasmodium falciparum HSP40 toxicity | growth rescue, % at 12.5 µM | hit rate 0.68% among 340,000 | S. cerevisiae expressing PfHsp40, growth rescue, ATP luminescence | AID 504582; in the data active means growth rescue above about 28%, passing the limit was not always enough;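 further: yeast W303a lacking pdr1 and pdr3 grown in galactose medium; growth measured after three days at 30 °C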
MazF activator – MazEF (E. coli) toxin RNase activation; FAM/BHQ RNA-DNA oligo cleavage fluorescence, 5 h; activation, % at 20 µM; P0AE70; hit rate 0.32% among 350,000; in the data active means activation above about 50%
PrPC TRFRET cf – cell surface PrPC inhibition, TR-FRET confirmation; shares compounds with PrPC surface inh; cell surface PrPC level; inhibition, % at 13.8 µM; hit rate 65% among 1,500; in the data active means inhibition above about 25%
LD9 tox – kills or reduces viability of LD9 cells in PrPc counter-screen; LD9 cells cytotoxicity, luminescence viability; shares compounds with PrPC surface inh; hit rate 29% among 1,500; AID 743201; inhibition, % at 13.8 µM; in the data active means inhibition above about 9.5%
* = called active by the depositor; i = inactive; / = no result shown. In the library only some 1.8% were active in any assay of this set; here they are far more common.

SMILES	SSB-PriA inh	PrP UTR inh	PrPC surface inh	PfHsp40 rescue	MazF activator	PrPC TRFRET cf	LD9 tox
NC(Cc1ccc(Cl)cc1)c1csc(Nc2ncccn2)n1 (centres undefined)	/	/	51.5*	/	/	59.6*	13.5*
c1ccc2sc(Nc3nc4cc5c(cc4s3)OCO5)nc2c1	-5.6	-87.8	80.4*	1.3	10.0	63.3*	-1.4
COc1ccc(C(=O)NCc2ccc3c(c2)cc(C)n3C)cc1	-5.3	-20.6	66.0*	-0.9	5.2	8.9	-4.8
CC1(Cc2ccc(Cl)cc2)C(=O)Nc2ccc(S(=O)(=O)NC3CCCCC3)cc21 (centres undefined)	/	/	11.2	/	/	/	/
Nc1c(C(=O)N2CCCC2)nsc1C(=O)NCCc1cccs1	0.0	/	/	/	/	/	/
Cc1csc(NC(=O)CSc2sc3c(O)cc(=O)[nH]c3c2C#N)n1	-13.9	-31.5	25.6*	1.9	7.6	4.2	1.7
Nc1ccc2ccc(NS(=O)(=O)N3CCCCC3)cc2c1	/	/	30.7*	/	/	12.5	9.0
O=C(NC(Nc1nc2ccc([N+](=O)[O-])cc2s1)(C(F)(F)F)C(F)(F)F)c1cccnc1	3.3	4.8	42.1*	-1.1	-1.8	52.2*	59.3*
COc1ccc(C(=O)N/N=C(\c2ccccc2)c2ccccn2)cc1	/	31.2	27.7*	86.3*	8.5	26.2*	38.7*
CCOC(=O)c1sc(NC(=S)NC(=O)CC(C)C)cc1C	-15.1	-33.2	36.8*	0.9	-2.2	39.7*	0.9
Cc1ccc(C)c(NC(=O)C(C)N2C(=O)c3ccccc3C2=O)c1 (centres undefined)	-10.5	-26.7	6.0	0.5	9.3	/	/
CCOC(=O)c1sc(NC(=S)NC(=O)C2CCCC2)cc1C	4.0	-3.0	25.9*	-0.7	5.6	56.3*	-5.9
Cc1ccc2c(c1)[nH]c1c(N3CCN(Cc4ccccc4)CC3)ncnc12	26.3	-9.6	29.7*	4.0	-3.9	22.3	50.2*
O=C(O)CCc1csc(NC(=O)Nc2ccc(Cl)cc2)n1	10.0	/	/	/	/	/	/
CCOc1ccc(NC(=O)Nc2cccn(Cc3ccccc3)c2=O)cc1	-3.3	-26.3	29.8*	0.8	8.8	15.4	-7.4
Cc1cc2cc(CNC(=O)Nc3ccc(Cl)c(Cl)c3)ccc2n1C	4.5	-20.0	32.7*	0.4	7.3	22.3	-8.0
CC(C)CS(=O)(=O)Nc1ccc2c(c1)CCCN2C(=O)c1ccccc1	-15.0	/	/	/	/	/	/
O=C(NC(Nc1nc2ccc([N+](=O)[O-])cc2s1)(C(F)(F)F)C(F)(F)F)c1ccccc1Cl	9.4	50.2	66.7*	0.2	2.2	66.2*	63.2*
C/C(=N\N1CCN(Cc2ccccc2Cl)CC1)c1ccc([N+](=O)[O-])cc1	/	-13.8	-2.4	16.6	10.2	/	/
COc1cc(C#Cc2c(-c3cncn3C)n(C)c3ccc(-c4ccc5[nH]ccc5c4)cc23)cc(OC)c1	5.2	-38.3	27.2*	0.2	-5.0	16.1	14.2*
Cc1ccccc1Cn1nc(C)c(NC(=O)c2cc(-c3ccco3)on2)c1C	-1.6	8.2	1.7	-0.4	8.0	/	/
COc1cccc(NC(=O)C2CCCN(S(=O)(=O)c3cccc4nonc34)C2)c1 (centres undefined)	-8.2	-13.2	9.0	-0.5	-1.6	/	/
CCCCCCCCCCCCCCCC(=O)NCCc1c[nH]c2ccccc12	-13.4	6.9	9.9	-1.3	-8.9	/	/
Cc1ccc(NC(=O)C2COc3ccccc3O2)cc1 (centres undefined)	-30.9	-81.5	2.7	2.3	5.1	/	/
O=C(CSc1ccc(-c2ccccn2)nn1)Nc1ccc(Cl)c(Cl)c1	27.7	/	/	/	/	/	/
SMILES	SSB-PriA inh	PrP UTR inh	PrPC surface inh	PfHsp40 rescue	MazF activator	PrPC TRFRET cf	LD9 tox
C/C(=N\NC(=O)C1COc2ccccc2O1)c1ccccn1 (centres undefined)	/	32.3	1.2	0.9	7.1	/	/
O=C(O)c1cccc(NC(=S)NC(=O)c2ccc(-c3ccccc3)cc2)c1	-15.1	-40.2	-0.1	-1.5	-7.4	/	/
COc1ccc(Oc2nccc(-c3ccccc3)c2C#N)cc1	-11.4	-64.7	0.2	0.0	-1.5	/	/
Cc1cc(NC(=O)NCCCSc2nc3ccccc3s2)no1	14.0	/	/	/	/	/	/
CC(=O)Oc1c(C(C)C)cc(N(C(C)=O)c2ccccc2)cc1C(C)C	-1.9	-8.7	36.2*	-1.2	4.8	29.0*	-3.4
O=C(Cc1csc(SCC(=O)Nc2ccc(F)cc2)n1)NCc1ccccn1	-6.0	/	/	/	/	/	/
O=C([C@@H]1CCCN1C(=O)c1cccs1)N1CCN(S(=O)(=O)c2ccccc2F)CC1	1.0	-17.5	-0.6	-0.5	5.3	/	/
C=C1c2cccc(O)c2C(=O)C2C(=O)[C@]3(O)C(=O)C(C(N)=O)C(=O)[C@@H](N(C)C)[C@@H]3[C@@H](O)[C@H]12 (some centres undefined)	11.4	-18.7	39.6*	59.7*	-8.9	-2.2	0.2
CC(=O)[C@]1(O)Cc2c(O)c3c(c(O)c2[C@@H](O[C@H]2C[C@H](N)[C@H](O)[C@H](C)O2)C1)C(=O)c1ccccc1C3=O	42.0	/	/	/	i	/	/
CCc1cc(C)cc(OCCNC(=O)c2ncn[nH]2)c1	-1.1	-20.7	12.8	-0.4	-1.6	/	/
Cc1cccc(N2CCN(C(=O)c3cc(S(=O)(=O)N4CCCC4)cn3C)CC2)c1C	-4.9	1.9	24.5*	0.6	5.7	16.4	4.5
Cc1ccc(-n2c(C)cc(C(=O)CSc3nncs3)c2C)cc1	18.2	-51.6	38.9*	-1.8	-1.4	34.2*	1.5
CCOc1ccccc1N(CC(=O)Nc1cccnc1)S(C)(=O)=O	-11.0	-19.5	1.0	-1.3	5.3	/	/
CN(C)CCNc1ccc(CO)c2sc3ccc(O)cc3c(=O)c12	28.1	0.5	-13.4	-0.8	-6.6	/	/
CCc1ccc(OC)c(S(=O)(=O)Nc2ccc(Cc3ccncc3)cc2)c1	6.0	-27.3	41.7*	0.8	-9.9	30.0*	8.2
CCC(OC(=O)c1nsc(Cl)c1Cl)C(=O)NCCc1ccccc1 (centres undefined)	-21.1	-9.4	-2.3	-0.1	2.3	/	/
Cc1ccccc1-c1noc(CCC(=O)NC2CCCCC2)n1	-0.3	-29.2	0.1	0.1	-1.6	/	/
C/C(=N\Nc1ncc(Cl)cc1Cl)c1ccc(C#N)cc1	/	-51.0	6.8	-0.5	7.9	/	/
O=[N+]([O-])c1cnccc1Nc1cccc(F)c1	9.4	-23.7	-35.9	1.1	11.1	/	/
CCc1nonc1NC(=O)c1oc2cc(Br)ccc2c1C	0.8	-6.2	28.5*	1.5	2.6	90.7*	-4.6
CCCCCCCCCCCCCCCCn1cc[n+](C)c1	-13.5	-24.3	34.1*	2.9	-33.7	49.4*	42.2*
CCN1/C(=C/C=C/c2oc3ccc(-c4ccccc4)cc3[n+]2CC)Oc2ccc(-c3ccccc3)cc21	-0.3	11.2	43.4*	129.0*	/	56.2*	63.9*
O=C(Nc1ccc(OC(F)(F)F)cc1)Nc1cccc([N+](=O)[O-])c1	-8.2	-34.6	25.6*	0.2	19.5	42.9*	41.5*
